Data on 58 compounds can be found in PubChem BioAssay AID1259415 (National Center for Advancing Translational Sciences (NCATS), 2018).

Structures are written as SMILES. The campaign covered roughly 410,000 compounds. About 18,000 (4.4%) were called active. About 7% were inconclusive and are not listed. Cut-off read from the data, not from the text of the source: active = activity change below about -60%; inconclusive = no clear call, values can overlap the other calls; inactive = above about -39%. The list comes from a sample in which actives are over-represented; it also holds similar structures and randomly drawn compounds.
% is set by controls: 0 for no effect and ±100 for the full control effect.

The nature of the assay: qHTS Assay for inhibitors of the human cytomegalovirus (HCMV). The following applies: HFF cells, HCMV-luciferase reporter, 72 h; at 57.5 µM; active compounds read low. Summed up: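 Compounds were evaluated in HFFs infected with an HCMV luciferase reporter virus (MOI 1 PFU/cell). Luciferase in lysates collected 72 h post infection served as the replication measure.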
Consider `CC/C(C)=N/Nc1nc2sc3c(c2c(=O)[nH]1)CC(C)(C)OC3`, for which the activity change, negative = inhibition was -10.6% (inactive).
For `CN(C)c1cc[n+](Cc2ccccc2)cc1`, the activity change, negative = inhibition was -86.3% (active).
With `COc1ccc(N2C(=O)CSC23C(=O)N(Cc2cccc(F)c2)c2ccccc23)cc1Cl` (stereo not drawn) the figure was -38.5% (inactive); with `CCc1ccc(CNC(=O)C2CCN(c3nnc(C)c4c(C)n(-c5ccc(C)cc5)nc34)CC2)cc1`, -8.15% (inactive); with `CCC(C)NC(=O)Cn1c(=O)n(-c2ccc(Cl)cc2)c(=O)c2c3c(sc21)CCCC3` (stereo not drawn), 12.8% (inactive).
As for `CC(C)(C)c1ccc(Oc2ccc(N)cc2)cc1`, the activity change, negative = inhibition is -86.3% (active).
With `CCc1nnc(SCC(=O)Nc2cc(OC)ccc2OC)nc1CC` the figure was 0% (inactive).
The same measure for `CCOC(=O)c1cc2c(=O)[nH]c(C(Cl)(Cl)Cl)nc2o1`: -14.4% (inactive); for `CCn1c(-c2cccnc2Cl)nc2cc(C)c(C)cc21`: -25.4% (inactive); for `COc1ccccc1N1CCN(CC(=O)Nc2ccnn2C2CCCC2)CC1`: -12% (inactive).
With `CCn1c(NC(=O)c2ccccc2)c(-c2cccs2)c(=O)c2ccccc21` the figure was 25.8% (inactive); with `Cc1cccc(C(=O)NCCc2nc3ccccc3n2Cc2ccccc2Cl)c1`, 3.18% (inactive); with `CCc1nc2cccnc2n1-c1ccc(C(=O)O)cc1`, -6.51% (inactive).
Turning to `CCOC(=O)c1oc2c(CN3CCN(C)CC3)c(O)ccc2c(=O)c1-c1ccc(Br)cc1`, the activity change, negative = inhibition was -37.4% (inactive).
Regarding `CC(=O)Nc1c2c(nn1-c1ccc(C)cc1C)CS(=O)C2` (stereo not drawn), the activity change, negative = inhibition was 0% (inactive).
In the case of `CC[C@]1(O)C[C@@H]2CN(CCc3c([nH]c4ccccc34)[C@@](C(=O)OC)(c3cc4c(cc3OC)N(C)[C@H]3[C@@](O)(C(=O)OC)[C@H](OC(C)=O)[C@]5(CC)C=CCN6CC[C@]43[C@@H]65)C2)C1`, the activity change, negative = inhibition was -99.7% (active).
With `COc1ccc(S(=O)(=O)c2cn(C)c3cc(N4CCCCC4)c(F)cc3c2=O)cc1` the figure was -2.52% (inactive); with `Cc1cccc(NC(=O)CSc2nc(-c3ccco3)cc(C(F)(F)F)n2)c1C`, 1.83% (inactive).
The same measure for `Cc1nn(C(=O)c2c(F)cccc2F)c(C)c1S(=O)(=O)N1CCOCC1`: 9.99% (inactive).
With `Cc1ccc(C)c(Nc2nnc(-c3ccc(C)c(S(=O)(=O)N4CCCCC4)c3)c3ccccc23)c1` the figure was -66.1% (active).
On to `CCOc1ccc(NC(=O)CCc2c(C)nn(-c3ccc(N4CCCC4)nn3)c2C)cc1`, for which the activity change, negative = inhibition was -23.2% (inactive).
The same measure for `CS(=O)(=O)N1CCc2nc(-c3ccccc3)sc2C1`: 154% (inactive); for `Cc1cccc(CN2CCN(C3CN(Cc4ccccc4)S(=O)(=O)C3)CC2)c1` (stereo not drawn): -24.1% (inactive).
The same measure for `COc1ccc(-c2[nH]c3c(c2-c2c(-n4cccc4)n(C)c(=O)n(C)c2=O)c(=O)n(C)c(=O)n3C)cc1`: 12.5% (inactive); for `O=C(O)c1ccc(OCC2CCCO2)cc1` (stereo not drawn): 63.5% (inactive).
With `COc1ccc(-c2onc(C)c2C)cc1S(=O)(=O)NCc1cccs1`, the activity change, negative = inhibition is 86.9% (inactive).
The same measure for `CCCC(=O)Nc1ccc(NC(=O)c2sc3ccccc3c2Cl)cc1`: 0.957% (inactive); for `Cc1ccc(OCc2n[nH]c(=S)n2-c2ccccc2)cc1`: -60.4% (active); for `O=C(COC(=O)CCc1nc2ccccc2c(=O)[nH]1)Nc1ccc(N2CCOCC2)cc1`: -20.5% (inactive).
On to `Cc1ccc(NC(=O)C(=O)NCC(c2cccnc2)N2CCOCC2)cc1` (stereo not drawn), for which the activity change, negative = inhibition is -12.5% (inactive).
The same measure for `O=C(CSc1oc(-c2ccco2)nc1S(=O)(=O)c1ccccc1)c1ccc(Cl)cc1`: -17.5% (inactive); for `Cc1ccc(CNC(=O)CCc2c(C)nn(-c3ccc(N4CCCC4)nn3)c2C)cc1`: 19.6% (inactive).
`CCC(=O)/C=C1\Sc2ccccc2N1CC`: the activity change, negative = inhibition is -68.7% (active).
Consider `CC1CN(C(=O)N2CCC(C(=O)NCc3ccco3)CC2)c2cc(Cl)ccc2O1` (stereo not drawn), for which the activity change, negative = inhibition was -3.73% (inactive).
For the compound `COc1ccc(/C=C2/C(=O)N(c3ccccc3)N=C2C)c(OC)c1`, the activity change, negative = inhibition is 67.9% (inactive).
For `CC1CN(CCCOc2ccccc2-c2ccccc2)CC(C)O1` (stereo not drawn), the activity change, negative = inhibition was 58.1% (inactive).
With `CC(C)c1nc2sc3c(c2c(=O)n1N)CC(C)(C)OC3` the figure was -18.9% (inactive); with `Clc1ccc(-n2nnnc2-c2cnc(-c3ccccn3)nc2-c2cccs2)cc1`, -103% (active); with `CN(C(=O)CSc1nc2ccc(NC(=O)COc3ccccc3)cc2s1)c1ccccc1`, -30% (inactive).
With `CSc1nc2ccc(S(=O)(=O)N3CCc4ccccc43)cc2s1` the figure was -81.9% (active).
The same measure for `CCOCCCNC(=S)Nc1ccc2nc(N3CCN(CC)CC3)cc(C)c2c1`: -1.19% (inactive).
For `COC(=O)c1ccc(S(=O)(=O)N2CCC(c3nc4ccccc4o3)CC2)cc1`, the activity change, negative = inhibition was -36.4% (inactive).
With `CCN1C(=O)C(C(=O)NC(C)c2ccccc2)C2CC1(C)Oc1ccccc12` (stereo not drawn) the figure was -37% (inactive); with `O=C(CSc1ncc(CO)n1Cc1ccc(Cl)cc1)NCc1ccc(F)cc1`, 0.963% (inactive); with `Cc1nc2nc(C)c(NS(=O)(=O)c3ccc(C(C)(C)C)cc3)c(=O)n2[nH]1`, 2.48% (inactive).
With `O=C(CCc1nc(CN2CCN(S(=O)(=O)c3ccc(F)cc3)CC2)no1)N1CCCCC1`, the activity change, negative = inhibition was -35.8% (inactive).
On to `CC1CCN(c2ccc([N+](=O)[O-])c(SCCO)c2)CC1`, for which the activity change, negative = inhibition was -72.7% (active).
With `O=C(NC(=S)NC1CCSC1=O)c1ccccc1F` (stereo not drawn) the figure was -2.85% (inactive).
Take `O=C(Nc1cc(Cl)ccc1N1CCOCC1)c1ccc(N2CCCC2=O)cc1`: the activity change, negative = inhibition was -3.06% (inactive).
With `COc1ccc(NC(=O)c2sc3nc(-c4cc5cccc(OC)c5oc4=O)[nH]c(=O)c3c2C)cc1` the figure was -14.2% (inactive); with `COc1ccc(NC(=O)c2cnc(Nc3ccc(C)c(Cl)c3)c3ccccc23)cc1OC`, -10.9% (inactive).
With `CC(/C=C/c1ccccc1)=N\NC(=O)C1CC1(C)c1ccccc1` (stereo not drawn) the figure was -62.3% (active).
The same measure for `CC(C)[C@@H](NC(=O)OC(C)(C)C)C(=O)NCC1CCC(C(=O)N[C@@H](Cc2ccccc2)C(=O)O)CC1` (stereo partly drawn): -17.7% (inactive); for `C/C(CCc1ccccc1)=N\NC(=O)c1ccc(CN2CCOCC2)cc1`: -12.4% (inactive).
`Cc1nc2ccccc2c2oc(C(=O)NCCCN3CCC(C)CC3)cc12`: the activity change, negative = inhibition is 52.7% (inactive).
With `CCOc1cc(C(C(=O)NCC2CCCO2)N(C(=O)Cn2nnc3ccccc32)c2cccc(OC)c2)ccc1O` (stereo not drawn) the figure was -8.64% (inactive); with `CCN(C(=O)COC(=O)Cc1c(F)cccc1Cl)c1c(N)n(Cc2ccccc2)c(=O)[nH]c1=O`, 2.58% (inactive).
Consider `CCCCCCCCn1c2c(c(=N)c3c1CCC3)CCCC2`, for which the activity change, negative = inhibition is -99.4% (active).
